Holding throughout (experiment): protein-binding microarray (PBM); PBM: ~300 nM protein, 6 mM HEPES pH 7.8, 80 mM KCl, 0.5 mM EDTA, 0.5 mM EGTA, 6% glycerol, 35 ng/ul poly-dIdC, 1% milk, 1 h, room temperature; Ap Aiptasia and Nv Nematostella (sea anemones) / Co Capsaspora / Aq Amphimedon (sponge) / Dm Drosophila / Hu human; RHD is the Rel homology domain; high values mean tight binding
Common to all, as to conditions: dsDNA, one strand shown

Assay [1] has as its target T1, GST-Ap-NF-kB RHD (Exaiptasia pallida (Aiptasia), UniProt A0A913YAJ5 2-422).
T1 sequence: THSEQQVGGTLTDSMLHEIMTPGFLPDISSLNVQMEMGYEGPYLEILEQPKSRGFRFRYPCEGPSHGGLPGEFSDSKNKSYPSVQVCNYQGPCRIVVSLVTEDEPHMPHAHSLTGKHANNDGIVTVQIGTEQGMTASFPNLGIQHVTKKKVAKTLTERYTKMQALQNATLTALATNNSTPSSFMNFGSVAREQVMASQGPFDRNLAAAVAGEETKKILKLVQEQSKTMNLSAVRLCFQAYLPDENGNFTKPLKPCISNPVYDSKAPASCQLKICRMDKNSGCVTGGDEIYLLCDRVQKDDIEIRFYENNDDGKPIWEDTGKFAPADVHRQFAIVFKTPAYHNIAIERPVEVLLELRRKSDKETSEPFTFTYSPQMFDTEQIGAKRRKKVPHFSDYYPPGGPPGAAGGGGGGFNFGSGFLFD

The target of assay [2] is T2, GST-Nv-NF-kB (Cys allele) (Nematostella vectensis, UniProt E5G601 2-411).
T2 sequence: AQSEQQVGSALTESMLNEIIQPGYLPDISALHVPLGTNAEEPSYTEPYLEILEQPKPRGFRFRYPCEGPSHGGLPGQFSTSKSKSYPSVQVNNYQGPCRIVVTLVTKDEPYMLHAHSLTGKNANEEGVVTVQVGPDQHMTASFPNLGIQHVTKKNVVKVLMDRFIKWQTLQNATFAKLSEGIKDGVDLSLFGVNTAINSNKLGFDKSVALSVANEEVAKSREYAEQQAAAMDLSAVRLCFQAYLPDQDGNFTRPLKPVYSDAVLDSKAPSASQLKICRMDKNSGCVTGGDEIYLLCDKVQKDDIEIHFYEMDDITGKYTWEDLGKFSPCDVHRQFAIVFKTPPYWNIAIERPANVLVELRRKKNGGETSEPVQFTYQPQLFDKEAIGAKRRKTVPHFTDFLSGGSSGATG

In assay [3] the target is T3, GST-Nv-NF-kB (Ser allele) (Nematostella vectensis, UniProt A7UNT2 2-411).
T3 sequence: T2 sequence with Q21R, C66S, S207N, E215Q, V217A, E225K, A268E, D399E

In assay [4] the target is T4, GST-Co-NF-kB (Capsaspora owczarzaki, UniProt F1ARL5 200-546).
T4 sequence: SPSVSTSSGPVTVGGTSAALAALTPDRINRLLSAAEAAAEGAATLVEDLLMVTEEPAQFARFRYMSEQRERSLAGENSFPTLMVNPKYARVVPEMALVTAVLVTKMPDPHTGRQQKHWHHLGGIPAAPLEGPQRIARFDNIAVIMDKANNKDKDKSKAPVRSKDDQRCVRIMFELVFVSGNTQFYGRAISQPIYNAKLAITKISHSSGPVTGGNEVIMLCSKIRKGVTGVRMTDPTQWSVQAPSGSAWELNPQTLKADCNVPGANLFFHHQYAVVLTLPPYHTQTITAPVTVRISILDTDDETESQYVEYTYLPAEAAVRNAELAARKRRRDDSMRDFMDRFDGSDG

For assay [5], the target named is T5, GST-Dm-Relish (Drosophila melanogaster, UniProt Q94527 99-473).
T5 sequence: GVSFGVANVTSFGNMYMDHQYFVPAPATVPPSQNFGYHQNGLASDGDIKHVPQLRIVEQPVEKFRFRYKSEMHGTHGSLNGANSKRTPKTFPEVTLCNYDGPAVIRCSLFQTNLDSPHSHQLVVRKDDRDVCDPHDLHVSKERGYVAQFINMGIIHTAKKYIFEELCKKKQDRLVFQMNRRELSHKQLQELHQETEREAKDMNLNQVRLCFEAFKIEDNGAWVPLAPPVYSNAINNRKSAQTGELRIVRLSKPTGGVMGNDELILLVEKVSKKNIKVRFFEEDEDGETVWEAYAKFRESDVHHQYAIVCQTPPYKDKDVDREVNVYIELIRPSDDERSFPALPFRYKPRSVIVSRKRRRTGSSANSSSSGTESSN

For assay [6], the target named is T6, GST-Aq-NF-kB (Amphimedon queenslandica, UniProt A9Y5G7 2-389).
T6 sequence: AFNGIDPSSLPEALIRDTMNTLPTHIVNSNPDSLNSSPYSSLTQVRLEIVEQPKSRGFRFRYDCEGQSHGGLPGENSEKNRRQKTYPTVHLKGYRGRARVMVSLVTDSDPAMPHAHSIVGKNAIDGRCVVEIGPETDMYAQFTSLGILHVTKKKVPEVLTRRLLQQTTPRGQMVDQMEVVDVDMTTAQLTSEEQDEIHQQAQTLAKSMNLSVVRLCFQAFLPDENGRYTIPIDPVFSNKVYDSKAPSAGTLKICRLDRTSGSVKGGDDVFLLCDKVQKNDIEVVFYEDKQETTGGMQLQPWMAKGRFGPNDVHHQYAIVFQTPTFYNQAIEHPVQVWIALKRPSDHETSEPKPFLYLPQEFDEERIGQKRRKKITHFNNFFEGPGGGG

Substitutions are numbered along the chain they refer to.

As for “CCGATTAACATCAACGTTTTCCCTGATGTTAATCGGGTCTTGATTCGCTTGACGCTGCTG”, the binding signal in assay [1] is 3.04 z-score; in assay [2], 4.61 z-score; in assay [3], 6.7 z-score; in assay [4], 4.29 z-score; in assay [5] it was 1.51 z-score; in assay [6], 3.21 z-score.

For “CCGATTAACATCAGGGGATAATATGATGTTAATCGGGTCTTGATTCGCTTGACGCTGCTG”, the binding signal in assay [1] stood at 5.41 z-score; in assay [2], 5.47 z-score; in assay [3], 7.02 z-score; in assay [4], 5.65 z-score; in assay [5], 2.58 z-score; in assay [6], 4.59 z-score.

In the case of “CCGATTAACATCAAATTCCCACGTGATGTTAATCGGGTCTTGATTCGCTTGACGCTGCTG”, the binding signal in assay [1] was found to be 2.06 z-score; in assay [2], 3.63 z-score; in assay [3] it was 3.63 z-score; in assay [4] it was 2.77 z-score; in assay [5], 3.95 z-score; in assay [6], 2.61 z-score.

For the sequence “CCGATTAACATCAACATTTTCCCTGATGTTAATCGGGTCTTGATTCGCTTGACGCTGCTG”, the binding signal was 3.52 z-score in assay [1]; 5.79 z-score in assay [2]; 8.32 z-score in assay [3]; 4.91 z-score in assay [4]; 1.62 z-score in assay [5]; 3.41 z-score in assay [6].

For the sequence “CCGATTAACATCAGGGGATTAAATGATGTTAATCGGGTCTTGATTCGCTTGACGCTGCTG”, the binding signal in assay [1] came out at 4.91 z-score; in assay [2] it was 6.29 z-score; in assay [3], 7.01 z-score; in assay [4], 3.71 z-score; in assay [5] it was 5.28 z-score; in assay [6], 5.21 z-score.

“CCGATTAACATCAGGGGTGGGGATGATGTTAATCGGGTCTTGATTCGCTTGACGCTGCTG”: the binding signal was found to be 4.17 z-score in assay [1]; 3.38 z-score in assay [2]; 3.28 z-score in assay [3]; 5.49 z-score in assay [4]; 2.85 z-score in assay [5]; 3.59 z-score in assay [6].

For the origin of these results see PMC5700166.
